According to the supplement of paper PMC12494721:
Structures can show the parent of a compound that is named as a salt.

Assays:
Conditions in all cases: incubation time: 27 h, anaerobic, 37 °C;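 for the amine columns active = adjusted P below 0.05 in both replicates with a change the same way and a mean fold change under 0.8 or over 1.25; inactive = the rest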
[1] = test system: Clostridium sporogenes DSM 1664; test: growth (OD595) fold change vs plate DMSO controls (fold change (ratio)); higher = more growth
Method in brief: (§1)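 To obtain OD, 595 nm absorbance readings were blank-subtracted, corrected for compound background using 20 µM compound solutions in water, and multiplied by a calibration factor of 5. They came from 96-well mGAM cultures grown anaerobically for 27 h at 37 °C and shaken before reading. Growth is the fold change relative to the median of plate DMSO controls. Two biological replicates were averaged, and fold changes above 1.5 were set to NA.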

[2] = test system: Escherichia coli IAI1; test: as above
Method in brief: as §1

[3] = test system: Klebsiella aerogenes DSM 30053; test: as above
Method in brief: as §1

[4] = test system: Ruminococcus gnavus DSM 108212; test: as above
Method in brief: as §1

[5] = test system: Klebsiella aerogenes DSM 30053; test: fold change of Histamine concentration vs plate DMSO controls (fold change (ratio)); higher = more amine produced, active = hit call of the paper (significant change in both replicates, either direction)
Method in brief: (§2)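 In 80 µL wells, cultures of four gut bacterial strains in mGAM started at OD 0.1 before a 1:1 dilution and grew anaerobically at 37 °C for 27 h. Compounds were added to 20 µM final, except sweeteners at 50 µM final. After extraction of whole cultures with cold acetonitrile/methanol plus 0.1% formic acid and centrifugation, amines were measured by LC–triple-quadrupole MS in dynamic MRM mode against external calibration curves, with within-batch drift correction. Values give fold change over DMSO controls on the same plate, averaged across 2 biological replicates.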

[6] = test system: Clostridium sporogenes DSM 1664; test: fold change of Tryptamine concentration vs plate DMSO controls (fold change (ratio)); higher = more amine produced, active = hit call of the paper (significant change in both replicates, either direction)
Method in brief: as §2

[7] = test system: Ruminococcus gnavus DSM 108212; test: as above
Method in brief: as §2

[8] = test system: Escherichia coli IAI1; test: fold change of Putrescine concentration vs plate DMSO controls (fold change (ratio)); higher = more amine produced, active = hit call of the paper (significant change in both replicates, either direction)
Method in brief: as §2

[9] = test system: Klebsiella aerogenes DSM 30053; test: as above
Method in brief: as §2

[10] = test system: Escherichia coli IAI1; test: fold change of Cadaverine concentration vs plate DMSO controls (fold change (ratio)); higher = more amine produced, active = hit call of the paper (significant change in both replicates, either direction)
Method in brief: as §2

[11] = test system: Klebsiella aerogenes DSM 30053; test: as above
Method in brief: as §2

[12] = test system: Ruminococcus gnavus DSM 108212; test: fold change of 2-Phenylethylamine concentration vs plate DMSO controls (fold change (ratio)); higher = more amine produced, active = hit call of the paper (significant change in both replicates, either direction)
Method in brief: as §2

SMILES	growth [1]	growth [2]	growth [3]	growth [4]	fold change of Histamine concentration [5]	fold change of Tryptamine concentration [6]	fold change of Tryptamine concentration [7]	fold change of Putrescine concentration [8]	fold change of Putrescine concentration [9]	fold change of Cadaverine concentration [10]	fold change of Cadaverine concentration [11]	fold change of 2-Phenylethylamine concentration [12]
Cc1cnc(C(=O)O)c[n+]1[O-] [Acipimox] (20 µM)	1.05	0.996	1.27	0.959	0.874 (inactive)	0.952 (inactive)	1 (inactive)	1.01 (inactive)	0.998 (inactive)	1.03 (inactive)	1.03 (inactive)	1.03 (inactive)
CN(C)CCC=C1c2ccccc2COc2ccccc21 [Doxepin hydrochloride] (20 µM)	1.04	0.995	0.978	0.833	0.999 (inactive)	0.959 (inactive)	0.977 (inactive)	1.03 (inactive)	1 (inactive)	0.919 (inactive)	1 (inactive)	0.921 (inactive)
CN(C)CCCN1c2ccccc2Sc2ccccc21 [Promazine hydrochloride] (20 µM)	1.02	0.959	0.962	1	1.05 (inactive)	1.1 (inactive)	0.823 (inactive)	0.916 (inactive)	0.995 (inactive)	1.03 (inactive)	0.983 (inactive)	0.829 (inactive)
CN1CC(O)c2cc(N=NC(N)=O)c(O)cc21 (stereo not given) [Carbazochrome] (20 µM)	0.927	1.01	0.984	0.959	1.07 (inactive)	1.1 (inactive)	1.15 (inactive)	1.05 (inactive)	1.01 (inactive)	0.914 (inactive)	1.07 (inactive)	1.34 (inactive)
O=C(C1CCCCC1)N1CC(=O)N2CCc3ccccc3C2C1 (stereo not given) [Praziquantel] (20 µM)	1.01	0.975	0.99	0.82	1.06 (inactive)	0.989 (inactive)	1.03 (inactive)	0.947 (inactive)	1.02 (inactive)	1.02 (inactive)	0.978 (inactive)	0.992 (inactive)
CC(C)(C)C(=O)OCOC(=O)[C@@H]1N2C(=O)[C@@H](NC(=O)[C@H](N)c3ccccc3)[C@H]2SC1(C)C [Pivampicillin] (20 µM)	0	0.949	0.986	0	1.04 (inactive)	0.0632 (active)	0.0656 (active)	1.01 (inactive)	1 (inactive)	0.968 (inactive)	0.976 (inactive)	0.0585 (active)
NNc1nncc2ccccc12 [Hydralazine hydrochloride] (20 µM)	0.972	0.997	1	0.792	1.07 (inactive)	0.967 (inactive)	1.03 (inactive)	0.983 (inactive)	1.01 (inactive)	0.997 (inactive)	0.994 (inactive)	0.96 (inactive)
CC(=O)NS(=O)(=O)c1ccc(N)cc1 [Sulfacetamide sodic hydrate] (20 µM)	0.934	0.995	0.974	0.888	1.02 (inactive)	0.976 (inactive)	1.06 (inactive)	1.02 (inactive)	0.996 (inactive)	0.98 (inactive)	0.993 (inactive)	1.08 (inactive)
CC[C@@H]1C(=O)OC[C@@H]1Cc1cncn1C [Pilocarpine nitrate] (20 µM)	1.03	1	0.987	0.556	0.95 (inactive)	0.955 (inactive)	1.01 (inactive)	1.02 (inactive)	1.01 (inactive)	1.04 (inactive)	0.993 (inactive)	0.965 (inactive)
Nc1ncnc2c1ncn2[C@@H]1O[C@H](COP(=O)(O)O)[C@@H](O)[C@H]1O [5'-Adenylic acid] (50 µM)	0.902	0.983	1.04	1.03	0.938 (inactive)	0.951 (inactive)	1.01 (inactive)	1.01 (inactive)	1.03 (inactive)	0.905 (inactive)	1 (inactive)	0.989 (inactive)
CC[N+](C)(CC)CCOC(=O)C1c2ccccc2Oc2ccccc21 [Methantheline bromide] (20 µM)	0.956	1.01	0.979	0.897	1.05 (inactive)	0.999 (inactive)	1.01 (inactive)	1.04 (inactive)	1.01 (inactive)	1.02 (inactive)	0.984 (inactive)	1.05 (inactive)
COC(=O)C1=C(C)NC(C)=C(C(=O)OCCN(C)Cc2ccccc2)C1c1cccc([N+](=O)[O-])c1 (stereo not given) [Nicardipine hydrochloride] (20 µM)	1.11	0.934	1.01	1.18	0.982 (inactive)	0.981 (inactive)	0.915 (inactive)	1.04 (inactive)	0.999 (inactive)	0.995 (inactive)	0.99 (inactive)	0.858 (inactive)
C[C@H]1[C@H](OC(=O)CCC(=O)O)O[C@@H]2O[C@@]3(C)CC[C@H]4[C@H](C)CC[C@@H]1[C@@]24OO3 [Artesunate] (20 µM)	1.08	1.01	1.03	0.931	1.04 (inactive)	1.05 (inactive)	0.879 (inactive)	0.992 (inactive)	1.01 (inactive)	0.99 (inactive)	0.982 (inactive)	0.834 (inactive)
OC[C@@H](O)[C@@H](O)[C@H](O)[C@H](O)CO [Mannitol] (50 µM)	1.02	0.924	0.982	0.983	1.04 (inactive)	1.01 (inactive)	0.975 (inactive)	0.919 (inactive)	0.996 (inactive)	1.11 (inactive)	0.992 (inactive)	0.976 (inactive)
C[N+]1(C)CCC(=C(c2ccccc2)c2ccccc2)CC1 [Diphemanil methylsulfate] (20 µM)	1.04	1.02	1.07	0.984	0.94 (inactive)	1.17 (inactive)	1.01 (inactive)	0.958 (inactive)	0.962 (inactive)	1.02 (inactive)	1.02 (inactive)	1.06 (inactive)
CN1C2CCCC1CC(NC(=O)c1nn(C)c3ccccc13)C2 (stereo not given) [Granisetron] (20 µM)	1.04	1.02	1.01	1.04	1.02 (inactive)	1.04 (inactive)	1.07 (inactive)	1.05 (inactive)	1 (inactive)	0.999 (inactive)	1.01 (inactive)	1.08 (inactive)
Cn1cc(C(=O)Nc2ccc(F)cc2-c2ccc(Cl)c(Cl)c2)c(C(F)F)n1 (20 µM)	1.12	1	0.972	1.21	1.06 (inactive)	1.01 (inactive)	0.907 (inactive)	1.01 (inactive)	1.01 (inactive)	0.998 (inactive)	0.986 (inactive)	0.931 (inactive)
CCCCC[C@H](O)/C=C/[C@H]1[C@H](O)CC(=O)[C@@H]1CCCCCCC(=O)O [Alprostadil] (20 µM)	1.02	0.977	1.01	1.01	1.08 (inactive)	0.957 (inactive)	0.987 (inactive)	1.05 (inactive)	1.01 (inactive)	1.01 (inactive)	0.997 (inactive)	0.985 (inactive)
Cc1nc2ccccc2n1Cc1ccc(Cl)cc1 [Chlormidazole] (20 µM)	0.927	0.947	0.963	0.899	1.06 (inactive)	1 (inactive)	0.899 (inactive)	0.947 (inactive)	0.978 (inactive)	0.982 (inactive)	0.989 (inactive)	0.854 (inactive)
CCCCCN(C)CCC(O)(P(=O)(O)O)P(=O)(O)O [Ibandronate sodium] (20 µM)	1.07	0.989	0.973	0.926	1.04 (inactive)	1.05 (inactive)	0.934 (inactive)	1 (inactive)	1.01 (inactive)	1.03 (inactive)	0.994 (inactive)	0.958 (inactive)
CCN(CC)CCCC(C)Nc1ccnc2cc(Cl)ccc12 (stereo not given) [Chloroquine diphosphate] (20 µM)	1.07	0.965	0.996	0.941	1.04 (inactive)	1.1 (inactive)	1.03 (inactive)	0.939 (inactive)	1.02 (inactive)	0.962 (inactive)	0.985 (inactive)	1.02 (inactive)
O=C1CC[C@@H](C(=O)N2CSC[C@H]2C(=O)O)N1 [Pidotimod] (20 µM)	1.31	0.987	1.02	1.09	0.983 (inactive)	0.982 (inactive)	1.02 (inactive)	0.979 (inactive)	0.992 (inactive)	1.01 (inactive)	0.999 (inactive)	1.04 (inactive)
C[C@]12CCC3=C4CCC(=O)C=C4CC[C@H]3[C@@H]1CC[C@@]2(O)CC#N [Dienogest] (20 µM)	0.815	0.536	0.616	0.67	0.945 (inactive)	1.01 (inactive)	1.04 (inactive)	0.979 (inactive)	1 (inactive)	0.993 (inactive)	1 (inactive)	1.02 (inactive)
CC1(C)NC(=O)N(c2ccc([N+](=O)[O-])c(C(F)(F)F)c2)C1=O [Nilutamide] (20 µM)	0.998	1.02	0.999	0.98	1.05 (inactive)	0.955 (inactive)	0.957 (inactive)	1.1 (inactive)	1.01 (inactive)	0.987 (inactive)	0.995 (inactive)	0.981 (inactive)
NS(=O)(=O)c1cc(C(=O)O)c(NCc2ccco2)cc1Cl [Furosemide] (20 µM)	0.941	1.01	1.04	1.22	0.987 (inactive)	0.964 (inactive)	1.01 (inactive)	1.04 (inactive)	0.984 (inactive)	0.995 (inactive)	0.988 (inactive)	0.964 (inactive)
